Screen size: about 2,400 compounds; about 2,000 (83%) were called active. The set was probably picked from earlier hits. A selection follows. Unmarked numbers belong to inactive results.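 Rule for the calls: active = inhibition above the solvent-only control well mean plus 3 SD, limit set per screening run (cut at about 23% in these data); inactive = the rest.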

Sequence of Guanyl-specific ribonuclease T1 (Aspergillus oryzae (strain ATCC 42149 / RIB 40)) (P00651 whole entry, looked up): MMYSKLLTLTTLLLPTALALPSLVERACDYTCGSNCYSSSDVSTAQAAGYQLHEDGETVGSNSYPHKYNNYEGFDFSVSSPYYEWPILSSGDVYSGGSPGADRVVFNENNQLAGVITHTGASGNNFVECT

The assay addresses Guanyl-specific ribonuclease T1 (Aspergillus oryzae (strain ATCC 42149 / RIB 40)) (UniProt P00651). Briefly: blockers of Aspergillus RNase T1 cleavage – biochemical, fluorescence polarization, counter-screen for TPT1 inhibitor project (AID 2153).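 Note: plate controls were DMSO wells with enzyme for no effect and wells without RNase T1 for full effect; inhibitors block cleavage so intact labeled substrate keeps polarization high.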 Conditions: 1536-well, at 5 µM, active compounds read high. (Polarisation of emitted light reports the rotation of a fluorescent probe.)
Take `CCOc1ccc2nc(/N=C/c3nc(-c4ccccc4)oc3O)sc2c1`: the inhibition was 65.4% (active).
As for `Cc1c(CC(=O)N2CCN(C(=O)C3COc4ccccc4O3)CC2)c(=O)oc2c(O)c(O)ccc12` (centres undefined), the inhibition was 8.71%.
For `COc1ccc(Cc2nc(-c3ccccn3)no2)cc1OC`, the inhibition was 13.1%.
Regarding `Cc1cccn2c(=O)c(/C=C3\SC(=S)N(CC(C)C)C3=O)c(NCCCOC(C)C)nc12`, the inhibition is 131% (active).
Consider `COc1cc2c(cc1O)[C@H](Cc1ccc(Oc3cc(C[C@@H]4NCCc5cc(OC)c(O)cc54)ccc3O)cc1)NCC2`, for which the inhibition is 44.2% (active).
Regarding `COC(=O)c1[nH]c2cccc(C)c2c1NC(=O)CN1CCCc2ccccc21`, the inhibition was 29.8% (active).
Consider `N#C/C(=C(/O)COC(=O)COc1ccc(Cl)cc1)c1nc2ccccc2[nH]1`, for which the inhibition was 50.6% (active).
With `CC(=O)c1cc(NC(=O)c2ccccc2)c(=O)oc1/C=C/N(C)C`, the inhibition was 123% (active).
In the case of `COc1ccc(C2=NN(C(=O)c3ccccc3C(=O)O)C(c3ccccc3O)C2)cc1` (centres undefined), the inhibition is 37.9% (active).
For `O=C(Nc1ccc(S(=O)(=O)Nc2nccs2)cc1)c1cc(-c2ccncc2)nc2ccccc12`, the inhibition was 64.3% (active).
As to `COc1cc(/C=C2/SC(=S)N(Cc3ccccc3)C2=O)cc(OC)c1O`, the inhibition was 108% (active).
Turning to `Cc1nc2ccccc2nc(=O)c1NNc1ccc([N+](=O)[O-])cc1`, the inhibition was 47.2% (active).
As to `CN(C)CCCn1c(N)c(C#N)c2nc(C#N)c(C#N)nc21`, the inhibition is 58.9% (active).
In the case of `CC1=CC2=NC(=O)/C(=C/c3coc4ccccc4c3=O)C(=N)N2O1`, the inhibition was 45.6% (active).
As to `CCOc1cc(/C=C(\C#N)c2nc(-c3cccs3)c(NC(C)=O)s2)ccc1O`, the inhibition is 95.6% (active).
The figure for `O=S(=O)(O)Oc1c[nH]c2ccccc12` is 49.5% (active); for `CCCCCCc1cc2cc(-c3nnc(-c4ccccc4)o3)c(=O)oc2cc1O` it is 110% (active).
Take `Cn1cccc1/C=C1\SC(=S)N(NC(=O)c2ccc(Cl)cc2)C1=O`: the inhibition is 113% (active).
For the molecule `CC(C)(C)c1ccc(/C=C2\Oc3c(ccc(O)c3CN3CCN(CCO)CC3)C2=O)cc1`, the inhibition is 45.6% (active).
The figure for `Cn1ccc(=NC=C(C#N)C#N)c2ccccc21` is 31.9% (active); for `CCOC(=O)/C(C#N)=C/c1ccc(N2CCN(Cc3ccccc3)CC2)cc1` it is 92.8% (active).
The figure for `CCN1/C(=C/c2ccc3ccc(C)cc3[n+]2CC)Sc2ccccc21` is 59.6% (active); for `CC(=O)n1c(C=Nc2ccccc2)c(O)c2ccccc21` it is 84.6% (active).
The figure for `CN1/C(=C\C=C2\N=C(c3ccc(F)cc3)OC2=O)C(C)(C)c2ccccc21` is 140% (active); for `CN(C)c1ccc(/C=C2\NC(=S)N(Cc3ccccc3)C2=O)cc1` it is 144% (active); for `COc1cc(N2CCCC2)c(OC)cc1/C=C(/C#N)c1cccc(Br)c1` it is 91.3% (active).
`NC(=O)c1c(Nc2nc3c(F)cccc3s2)sc2c1CCCC2`: the inhibition was 97.8% (active).
For `CCN(CC)C(=O)CSC(Nc1cccc(F)c1)=C(C#N)C#N`, the inhibition was 61.1% (active).
The figure for `COc1ccccc1/C=N/Nc1nc(C)c(C(C)=O)s1` is 39.1% (active).
For `O=[N+]([O-])c1ccc(N/N=C/c2ccccc2)cc1`, the inhibition was 52.2% (active).
`Fc1ccc2nc(Nc3nc4c(s3)CCCC4)sc2c1`: the inhibition was 37.5% (active).
Take `N#CC1=C(N)Oc2c(sc3ccccc23)C1c1ccco1` (centres undefined): the inhibition is 76.9% (active).
For the molecule `Cc1ccc(C)c2[nH]c(=O)c(CCNC(=O)CC(C)C)cc12`, the inhibition was 6.2%.
For `CCN(CC)c1ccc2cc(C(N)=O)/c(=N\NC(=O)c3ccncc3)oc2c1`, the inhibition was 135% (active).
Turning to `CCOc1ccc(-n2c(O)c(/C=N/c3ccnn3Cc3ccncc3)c3ccccc3c2=O)cc1`, the inhibition is 92% (active).
The figure for `CN1/C(=c2/s/c(=C3/C(=O)N(c4ccccc4)NC3=Nc3ccccc3)n(C)c2=O)C(C)(C)c2ccccc21` is 92.8% (active); for `CCOC(=O)c1c(CC(C)C)csc1/N=C/C1=C(O)CCCC1=O` it is 17.9%; for `Cc1ccc2[nH]c(=O)c(CN3CCCCC3)c(-c3ccccc3)c2c1` it is 3.06%.
Turning to `Cc1cc(/C=N/Nc2ccc([N+](=O)[O-])cn2)c(C)n1-c1cccc(C(=O)O)c1`, the inhibition is 62.8% (active).
Consider `Cn1c2ccccc2c2cc(/C=C(\NC(=O)c3ccccc3)C(=O)NCC(=O)O)ccc21`, for which the inhibition is 92.9% (active).
The figure for `O=C(C[n+]1cc(Br)cc2ccccc21)c1ccc(F)cc1` is 54.2% (active); for `NNC(=O)c1oc2nc(-c3ccccc3)cc(-c3ccco3)c2c1N` it is 43.8% (active); for `C=CCC1=C/C(=C\c2c(N)n3nc(CC(=O)N4CCOCC4)sc3nc2=O)C=C(OC)C1=O` it is 106% (active).
On to `Cc1ccc(Nc2ccccc2N)cc1`, for which the inhibition was 36% (active).
With `CC[n+]1cc(C)ccc1/C=C/c1ccc(N(C)C)cc1`, the inhibition was 51.2% (active).
Consider `Cc1cccc(COc2ccccc2/C=N/Nc2ccc([N+](=O)[O-])cc2)c1`, for which the inhibition was 98.6% (active).
The figure for `Cc1cc(C)c(/C=C2\C(=O)Nc3ccccc32)[nH]1` is 118% (active); for `CC(C)c1ccc(Nc2nnc(SCC(=O)c3nnc(-c4ccccc4)o3)s2)cc1` it is 29.1% (active); for `CN=c1scc(-c2cc(OC)ccc2OC)n1/N=C/c1c(C)[nH]c2ccccc12` it is 32.1% (active).
As for `O=C(O)C(c1ccccc1)N1C(=O)/C(=C\c2ccc(-c3cccc(Cl)c3)o2)SC1=S` (centres undefined), the inhibition is 146% (active).
In the case of `Cc1ccc(-n2c(C)cc(/C=N/Nc3ccc([N+](=O)[O-])cn3)c2C)c(C)c1`, the inhibition is 76.1% (active).
The figure for `CCOc1ccc(/C=C2\SC(=S)N(NC(=O)c3ccncc3)C2=O)cc1OC` is 65.5% (active); for `CN1C(=O)/C(=C\c2ccc(-c3ccccc3)o2)SC1=S` it is 96.2% (active); for `O=C(Cc1nc2ccccc2[nH]c1=O)c1ccc(Cl)cc1` it is 65.7% (active).
As to `CCOC(=O)C1=C(C)Nc2sc(C(=O)c3ccc(Br)cc3)c(N)c2C1c1ccc(C(=O)OC)cc1` (centres undefined), the inhibition is 37.3% (active).
In the case of `O=C(N/N=C/c1sc(N2CCCCC2)nc1-c1cccs1)c1cccnc1`, the inhibition is 51.2% (active).
The figure for `CCn1c(/C=C/c2ccc([N+](=O)[O-])o2)nc2ccccc2c1=O` is 49.4% (active).
The figure for `Cc1ccc(-c2nn(-c3ccccc3)cc2/C=C2\SC(=S)N(CCCCCC(=O)O)C2=O)o1` is 73.6% (active).
Regarding `COc1cc(/C=C2/C(=O)NN(c3cccc(Cl)c3)C2=O)cc(Br)c1O`, the inhibition is 150% (active).
In the case of `Oc1ccc(/C=N/Nc2nc(-c3ccccc3F)nc3ccccc23)c(O)c1`, the inhibition was 41.4% (active).
As to `C[n+]1ccc(/C=C/c2c[nH]c3ccccc23)cc1`, the inhibition is 63.7% (active).
`Nc1nonc1-n1nnc(C(=O)N/N=C/c2cc(Br)ccc2O)c1CSC1=NCCS1`: the inhibition was 41.6% (active).
The figure for `Cc1c(C(=O)OC(C)C)sc(NC(=O)c2cccnc2)c1C#N` is 38.8% (active).
Regarding `Cc1cc(/C=C2/SC(=O)N(CC(=O)N3CCCC3)C2=O)ccc1N1CCOCC1`, the inhibition is 78.1% (active).
The figure for `Cc1ccc(CC2S/C(=C(/C#N)C(=O)N3CCOCC3)N(c3ccccc3)C2=O)cc1` (centres undefined) is 14.3%.
The figure for `COc1cc(/C=C(\C#N)c2nc3ccccc3[nH]2)ccc1O` is 112% (active).
Consider `CCCOc1ccc(Cn2c(O)cc(=O)[nH]c2=O)cc1`, for which the inhibition is 30.3% (active).
For the molecule `CCN(CC)c1ccc(/C=N/Nc2nc(C)cc(C)n2)c(O)c1`, the inhibition was 44.9% (active).
On to `Cc1cccc2cc3c(N)c(C(=O)N4CCCc5ccccc54)sc3nc12`, for which the inhibition is 68.5% (active).
As to `COc1cc(/C=C(\C#N)c2nc3c(s2)CC(C)CC3)ccc1O` (centres undefined), the inhibition was 125% (active).
`N#C/C(=C/c1ccc(N2CCOCC2)o1)C(=O)N1CCOCC1`: the inhibition was 178% (active).
In the case of `O=C(CN1C(=O)c2ccccc2C1=O)NCc1ccc(C(=O)O)cc1`, the inhibition is 15.9%.
As to `Cc1sc2nc(COC(=O)C(NC(=O)c3ccc(Cl)cc3Cl)C(C)C)[nH]c(=O)c2c1C` (centres undefined), the inhibition was 66.8% (active).
For `N#C/C(=C\c1ccc(N2CCOCC2)o1)C(=O)N1CCOCC1`, the inhibition is 165% (active).

As a reminder, the inhibition is the change of the read-out against control, counted positive when it falls.

(Values after PubChem BioAssay AID2153 (The Scripps Research Institute Molecular Screening Center, 2009).)
